Four compounds from PubChem BioAssay (EPA / NIEHS) can be followed below.

A short description of experiment [1]: ATG_GLI_CIS: Attagene CIS-FACTORIAL HepG2 Assay for human Zinc Finger Protein GLI1 (AID 2282945). To be noted: HepG2, Attagene cis-factorial reporter mRNA, GLI element; actives raise or lower the signal. An outline of the steps: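 HepG2 cells transiently transfected with cis-promoter multiplexed reporter units report endogenous transcription factor activity. After 24 h chemical exposure, reporter mRNA was quantified by RT-PCR, 6-FAM labelling, HpaI digestion and capillary electrophoresis, with bidirectional fitting against DMSO.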

Experiment [2] concerns the target Bile acid receptor (Homo sapiens) (UniProt Q96RI1). Kind of experiment: ATG_IR1_CIS: Attagene CIS-FACTORIAL HepG2 Assay for human Nuclear Receptor Subfamily 1 Group H Member 4 (NR1H4), IR1 submotif (AID 2282946). To be noted: IR1 reporter transcription, actives raise or lower the signal. An outline of the steps:
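Transient MRTU transfection, HepG2; 24 h dosing; RNA → RT-PCR → 6-FAM primer extension → HpaI digest → capillary electrophoresis fluorescence. Gain/loss of signal fitted relative to DMSO.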

Experiment [3] can be described thus: ATG_GRE_CIS: Attagene CIS-FACTORIAL HepG2 Assay for human Glucocorticoid Response Elements (GRE) (AID 2282947). To be noted: HepG2 GRE cis-reporter, Attagene multiplex mRNA; actives raise or lower the signal. In a few lines: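 HepG2 cells transiently transfected with multiple cis-promoter reporter units measure endogenous TF activity; 24 h compound exposure. Reporter mRNA quantified by RT-PCR, FAM labelling, HpaI digestion and capillary electrophoresis; bidirectional fit vs DMSO baseline.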

The nature of experiment [4]: ATG_ISRE_CIS: Attagene CIS-FACTORIAL HepG2 Assay for human Interferon Regulatory Factor 1 (IRF1) binding to an Interferon-Stimulated Response Element (ISRE) (AID 2282948). To be noted: HepG2 ISRE cis-reporter (Attagene), mRNA transcription readout; actives raise or lower the signal. An outline of the steps: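 Transiently transfected HepG2 cells carrying cis-element reporter units, dosed 24 hours. Reporter mRNA quantified by RT-PCR, fluorescent primer extension, HpaI digestion and capillary electrophoresis. Bidirectional fitting relative to DMSO.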

The nature of experiment [5]: ATG_M_32_CIS: Attagene CIS-FACTORIAL HepG2 Assay for M32 Transcription Factor (Internal Marker) (AID 2282949).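 Also: background control marker of the multiplexed CIS panel rather than a real target.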 To be noted: HepG2 Attagene cis-factorial M32 reporter, mRNA; actives raise or lower the signal. An outline of the steps: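 Internal background marker read-out: RT-PCR/capillary electrophoresis fluorescence of reporter transcripts from transiently transfected HepG2 cells after 24 h chemical exposure. Activity fitted bidirectionally relative to DMSO negative control.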

Experiment [6] can be described thus: ATG_M_06_CIS: Attagene CIS-FACTORIAL HepG2 Assay for M06 Transcription Factor (Internal Marker) (AID 2282950). To be noted: HepG2 Attagene CIS-FACTORIAL M06 internal marker reporter; actives raise or lower the signal. An outline of the steps: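 Fluorescence-labelled RT-PCR products from cis-promoter reporter units, cut with HpaI and resolved by capillary electrophoresis, give the signal. Cells are human HepG2, dosed for 24 h. Serves as background control, fitted relative to DMSO.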

In experiment [7] the target is Hypoxia-inducible factor 1-alpha (Homo sapiens) (UniProt Q16665). As to the kind of experiment: ATG_HIF1a_CIS: Attagene CIS-FACTORIAL HepG2 Assay for human Hypoxia Inducible Factor 1 (HIF1A) (AID 2282951). To be noted: HepG2 Attagene cis-factorial HIF1a reporter transcription; actives raise or lower the signal. In a few lines: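 Transient MRTU transfection of human HepG2 liver cells, 24 h compound treatment, then total RNA isolation, oligo(dT) reverse transcription, PCR amplification, fluorescent labelling and capillary electrophoresis of reporter fragments. Gain or loss relative to DMSO.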
Chain of Hypoxia-inducible factor 1-alpha (Homo sapiens) (Q16665 whole entry, looked up, the tested form may be a part): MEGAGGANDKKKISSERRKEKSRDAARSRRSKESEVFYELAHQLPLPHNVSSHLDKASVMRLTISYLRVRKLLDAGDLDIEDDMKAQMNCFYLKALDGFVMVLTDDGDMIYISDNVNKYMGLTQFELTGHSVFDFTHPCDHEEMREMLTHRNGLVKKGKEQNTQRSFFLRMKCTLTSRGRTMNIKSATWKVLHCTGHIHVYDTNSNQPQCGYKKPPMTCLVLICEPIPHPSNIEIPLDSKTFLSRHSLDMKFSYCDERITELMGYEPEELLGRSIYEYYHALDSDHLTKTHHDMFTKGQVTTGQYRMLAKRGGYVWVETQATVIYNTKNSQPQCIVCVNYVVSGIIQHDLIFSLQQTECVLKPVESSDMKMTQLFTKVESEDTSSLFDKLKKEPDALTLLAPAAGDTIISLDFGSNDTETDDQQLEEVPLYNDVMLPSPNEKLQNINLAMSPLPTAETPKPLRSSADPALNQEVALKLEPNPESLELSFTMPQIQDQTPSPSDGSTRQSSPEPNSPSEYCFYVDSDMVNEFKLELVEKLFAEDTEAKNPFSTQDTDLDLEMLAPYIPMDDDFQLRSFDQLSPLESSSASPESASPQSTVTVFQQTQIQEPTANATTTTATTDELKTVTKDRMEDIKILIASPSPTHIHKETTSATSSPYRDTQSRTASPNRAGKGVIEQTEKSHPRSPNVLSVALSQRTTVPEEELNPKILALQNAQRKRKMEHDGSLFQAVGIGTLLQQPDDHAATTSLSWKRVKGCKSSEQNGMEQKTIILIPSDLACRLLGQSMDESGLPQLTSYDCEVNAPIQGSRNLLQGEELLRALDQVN

For experiment [8], the target named is Hepatocyte nuclear factor 6 (Homo sapiens) (UniProt Q9UBC0). As to the kind of experiment: ATG_HNF6_CIS: Attagene CIS-FACTORIAL HepG2 Assay for human Hepatocyte Nuclear Factor 6 (HNF6) (AID 2282952). To be noted: HepG2 Attagene cis-factorial HNF6 reporter transcription; actives raise or lower the signal. In a few lines:
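HepG2 cells transiently transfected with cis-element-driven multiplexed reporter units measuring endogenous transcription factor activity. After 24 h exposure, reporter mRNA quantified by RT-PCR, FAM-labelled fragments and capillary electrophoresis; bidirectional fitting versus DMSO.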

Experiment [9] in a line: ATG_MRE_CIS: Attagene CIS-FACTORIAL HepG2 Assay for human Metal Responsive Element (MRE) (AID 2282954). To be noted: HepG2 MRE cis-reporter transcription, Attagene multiplex; actives raise or lower the signal. An outline of the steps: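 HepG2 cells transiently transfected with multiple cis-element reporter units measure endogenous MTF1-driven transcription. After 24 h compound exposure, reporter mRNA is quantified by RT-PCR with 6-FAM labelling, HpaI digestion and capillary electrophoresis; bidirectional fits versus DMSO.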

For experiment [10], the target named is Paired box protein Pax-6 (Homo sapiens) (UniProt P26367). As to the kind of experiment: ATG_Pax6_CIS: Attagene CIS-FACTORIAL HepG2 Assay for human Paired Box 6 (PAX6) (AID 2282956). To be noted: HepG2 CIS-FACTORIAL PAX6 reporter transcription, RNA readout; actives raise or lower the signal. An outline of the steps: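 HepG2 cells transiently transfected with cis-promoter-driven multiplexed reporter units sensing endogenous transcription factor activity; 24 h chemical exposure. Reporter mRNA quantified by RT-PCR, 6-FAM labelling, HpaI digestion and capillary electrophoresis; bidirectional fit versus DMSO baseline.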
Chain of Paired box protein Pax-6 (Homo sapiens) (P26367 whole entry, looked up): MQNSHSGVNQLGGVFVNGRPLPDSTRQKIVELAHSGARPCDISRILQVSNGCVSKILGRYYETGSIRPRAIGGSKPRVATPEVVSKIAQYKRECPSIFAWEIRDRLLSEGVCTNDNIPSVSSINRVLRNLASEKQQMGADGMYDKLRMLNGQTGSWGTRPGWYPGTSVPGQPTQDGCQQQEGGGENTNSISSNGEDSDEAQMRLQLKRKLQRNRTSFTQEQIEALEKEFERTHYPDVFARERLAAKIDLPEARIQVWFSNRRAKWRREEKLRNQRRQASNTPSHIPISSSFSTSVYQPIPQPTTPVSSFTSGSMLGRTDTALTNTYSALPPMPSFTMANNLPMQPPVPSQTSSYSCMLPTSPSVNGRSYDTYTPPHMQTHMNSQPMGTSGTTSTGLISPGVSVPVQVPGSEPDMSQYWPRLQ

Experiment [11] is described as follows: ATG_PXRE_CIS: Attagene CIS-FACTORIAL HepG2 Assay for human Pregnane X Receptor Element (PXRE) (AID 2282957). To be noted: HepG2 Attagene CIS-FACTORIAL PXRE reporter, mRNA; actives raise or lower the signal. An outline of the steps:
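HepG2 cells transiently transfected with cis-element-driven multiplexed reporter units; after 24 h chemical exposure, reporter mRNA measured by RT-PCR, 6-FAM labelling, HpaI digestion and capillary electrophoresis. Bidirectional fitting relative to DMSO.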

Experiment [12] in a line: ATG_PPRE_CIS: Attagene CIS-FACTORIAL HepG2 Assay for human Peroxisome Proliferator-activated Response Element (PPRE) (AID 2282958). To be noted: HepG2 PPRE cis-element reporter, Attagene transcription factor profiling; actives raise or lower the signal. In a few lines:
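HepG2, transient MRTU transfection (cis promoter elements, endogenous TFs). 24 h dosing. RNA → oligo(dT) RT → PCR → 6-FAM primer extension → HpaI digest → CE. Bidirectional fit vs DMSO.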

Experiment [13] in a line: ATG_RORE_CIS: Attagene CIS-FACTORIAL HepG2 Assay for human RAR-related Orphan Receptor Element (RORE) (AID 2282959). To be noted: HepG2 Attagene cis-factorial RORE reporter, mRNA; actives raise or lower the signal. An outline of the steps:
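Transient MRTU transfection of human HepG2 liver cells (FuGene 6); 24 h compound exposure; TriZol RNA, oligo(dT) RT, PCR, FAM labeling, HpaI cut, CE fragment analysis. DMSO = negative control/baseline.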

Experiment [14] in a line: ATG_Sox_CIS: Attagene CIS-FACTORIAL HepG2 Assay for human SRY-box transcription factor (SOX) (AID 2282960). To be noted: HepG2 Attagene cis-factorial SOX reporter, mRNA; actives raise or lower the signal. In a few lines: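 Endogenous factor activity in human liver HepG2 cells carrying transfected cis-regulated reporter units. RNA taken 24 h post-dose, reverse-transcribed, PCR-amplified and sized by capillary electrophoresis. Gain or loss of signal fitted relative to DMSO.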

Experiment [15] deals with Transcription factor Sp1 (Homo sapiens) (UniProt P08047). Kind of experiment: ATG_Sp1_CIS: Attagene CIS-FACTORIAL HepG2 Assay for human Specificity Protein 1 (Sp1) (AID 2282961). To be noted: HepG2 Sp1 cis-reporter transcription, actives raise or lower the signal. In a few lines: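 Transient MRTU-transfected HepG2, 24 h compound exposure. Total RNA → oligo(dT) RT → PCR of reporter → 6-FAM primer extension → HpaI digest → CE. Endpoint fitted both directions vs DMSO.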
Chain of Transcription factor Sp1 (Homo sapiens) (P08047 whole entry, looked up): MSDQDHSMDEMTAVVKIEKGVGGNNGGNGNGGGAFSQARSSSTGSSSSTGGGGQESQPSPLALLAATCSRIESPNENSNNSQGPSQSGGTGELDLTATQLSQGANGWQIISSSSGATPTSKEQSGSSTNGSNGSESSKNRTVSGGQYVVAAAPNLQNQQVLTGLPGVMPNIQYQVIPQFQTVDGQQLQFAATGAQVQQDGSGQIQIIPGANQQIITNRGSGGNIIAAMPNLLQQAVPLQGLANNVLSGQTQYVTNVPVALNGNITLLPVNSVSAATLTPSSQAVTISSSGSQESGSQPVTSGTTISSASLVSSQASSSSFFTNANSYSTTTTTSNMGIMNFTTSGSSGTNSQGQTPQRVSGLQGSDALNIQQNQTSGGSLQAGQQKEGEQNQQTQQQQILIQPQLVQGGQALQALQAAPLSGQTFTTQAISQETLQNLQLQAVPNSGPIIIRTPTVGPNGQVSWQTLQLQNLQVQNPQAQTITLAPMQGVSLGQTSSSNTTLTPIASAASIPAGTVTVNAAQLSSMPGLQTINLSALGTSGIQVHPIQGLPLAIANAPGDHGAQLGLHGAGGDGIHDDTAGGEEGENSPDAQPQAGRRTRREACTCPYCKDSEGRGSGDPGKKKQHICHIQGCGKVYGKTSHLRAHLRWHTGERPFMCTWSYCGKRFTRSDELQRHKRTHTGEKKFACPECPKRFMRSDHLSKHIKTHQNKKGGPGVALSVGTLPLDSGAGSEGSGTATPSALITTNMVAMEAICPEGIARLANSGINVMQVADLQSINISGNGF

Experiment [16] can be described thus: ATG_SREBP_CIS: Attagene CIS-FACTORIAL HepG2 Assay for human Sterol Regulatory Element Binding (SREBP) (AID 2282962). To be noted: HepG2 Attagene cis-factorial SREBP reporter, mRNA; actives raise or lower the signal. An outline of the steps: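 HepG2 cells transiently transfected with multiplexed cis-promoter reporter units sensing endogenous transcription factors; reporter mRNA measured 24 h after dosing by RT-PCR, 6-FAM labeling, HpaI digestion and capillary electrophoresis. Bidirectional fit versus DMSO.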

Experiment [17] addresses Signal transducer and activator of transcription 3 (Homo sapiens) (UniProt P40763). Kind of experiment: ATG_STAT3_CIS: Attagene CIS-FACTORIAL HepG2 Assay for human Signal Transducer and Activator of Transcription 3 (STAT3) (AID 2282963). To be noted: HepG2, Attagene cis-factorial STAT3 reporter transcription; actives raise or lower the signal. In a few lines:
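HepG2 cells transiently transfected with cis-element-driven multiple reporter transcription units; after 24 h chemical exposure, reporter mRNA measured by RT-PCR, 6-FAM primer-extension labelling, HpaI digestion and capillary electrophoresis. Bidirectional fitting versus DMSO baseline.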

Experiment [18] is described as follows: ATG_TA_CIS: Attagene CIS-FACTORIAL HepG2 Assay for human TA Basal Promoter (AID 2282964). To be noted: HepG2 Attagene CIS-factorial TA basal promoter reporter; actives raise or lower the signal. An outline of the steps:
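Multiplexed mRNA reporter assay, HepG2, 24 h. Reporter cDNA amplified, 6-FAM primer-extended, HpaI-cut, CE-sized; DMSO = negative control and baseline.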

For experiment [19], the target named is Heat shock factor protein 1 (Homo sapiens) (UniProt Q00613). Kind of experiment: ATG_HSE_CIS: Attagene CIS-FACTORIAL HepG2 Assay for human Heat Shock Transcription Factor 1 (HSE) (AID 2282953). To be noted: HepG2 HSE cis-reporter, Attagene RNA transcription; actives raise or lower the signal. In a few lines:
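After a 24 h incubation with test chemical, transfected HepG2 cells were harvested for RNA; reporter transcripts were measured by RT-PCR and capillary electrophoresis. Values reflect gain or loss of signal relative to DMSO.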

Experiment [20] in a line: ATG_PBREM_CIS: Attagene CIS-FACTORIAL HepG2 Assay for human Phenobarbital-responsive Enhancer Module (PBREM) (AID 2282955). To be noted: HepG2 PBREM cis-reporter, Attagene multiplexed transcription; actives raise or lower the signal. An outline of the steps:
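Endogenous transcription factors in human liver HepG2 cells drive a PBREM cis-element reporter, whose transcript level after 24 h treatment is quantified by RT-PCR with capillary electrophoresis; activity fitted in both directions against DMSO.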

The AC50 is the midpoint of the concentration-response curve, whichever way the signal moves.

Activity calls are given as the source filed them. The calls were made as follows: active = hit-call score of the fitted dose curve at least 0.9, where 1 is the maximum; inactive = score below 0.9.

Chain of Bile acid receptor (Homo sapiens) (Q96RI1 whole entry, looked up): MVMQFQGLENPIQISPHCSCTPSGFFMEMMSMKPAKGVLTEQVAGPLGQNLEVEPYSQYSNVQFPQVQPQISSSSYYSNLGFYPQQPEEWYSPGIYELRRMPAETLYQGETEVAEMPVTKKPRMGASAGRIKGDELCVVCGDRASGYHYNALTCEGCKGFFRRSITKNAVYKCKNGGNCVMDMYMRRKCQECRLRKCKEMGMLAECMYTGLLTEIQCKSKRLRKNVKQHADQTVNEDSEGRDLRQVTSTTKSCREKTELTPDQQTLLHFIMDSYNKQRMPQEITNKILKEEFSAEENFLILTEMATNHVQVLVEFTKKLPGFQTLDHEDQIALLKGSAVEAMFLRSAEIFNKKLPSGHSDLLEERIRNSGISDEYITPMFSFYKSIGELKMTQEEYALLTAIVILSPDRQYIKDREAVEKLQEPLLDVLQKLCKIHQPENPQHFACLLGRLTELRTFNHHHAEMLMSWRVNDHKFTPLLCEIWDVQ
Chain of Hepatocyte nuclear factor 6 (Homo sapiens) (Q9UBC0 whole entry, looked up, the tested form may be a part): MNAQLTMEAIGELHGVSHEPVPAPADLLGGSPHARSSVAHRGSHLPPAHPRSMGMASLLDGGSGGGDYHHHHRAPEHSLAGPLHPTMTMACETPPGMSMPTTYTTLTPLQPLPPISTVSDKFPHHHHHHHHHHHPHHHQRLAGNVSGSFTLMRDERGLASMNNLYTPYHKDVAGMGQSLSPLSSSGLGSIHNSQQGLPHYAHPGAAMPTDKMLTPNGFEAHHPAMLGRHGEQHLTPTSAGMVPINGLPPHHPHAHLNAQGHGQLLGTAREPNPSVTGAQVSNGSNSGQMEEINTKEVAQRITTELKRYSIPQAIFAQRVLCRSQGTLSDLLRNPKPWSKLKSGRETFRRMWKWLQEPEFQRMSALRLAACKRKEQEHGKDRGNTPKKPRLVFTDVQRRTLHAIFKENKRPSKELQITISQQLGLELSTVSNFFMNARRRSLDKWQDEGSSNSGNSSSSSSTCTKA
Chain of Signal transducer and activator of transcription 3 (Homo sapiens) (P40763 whole entry, looked up): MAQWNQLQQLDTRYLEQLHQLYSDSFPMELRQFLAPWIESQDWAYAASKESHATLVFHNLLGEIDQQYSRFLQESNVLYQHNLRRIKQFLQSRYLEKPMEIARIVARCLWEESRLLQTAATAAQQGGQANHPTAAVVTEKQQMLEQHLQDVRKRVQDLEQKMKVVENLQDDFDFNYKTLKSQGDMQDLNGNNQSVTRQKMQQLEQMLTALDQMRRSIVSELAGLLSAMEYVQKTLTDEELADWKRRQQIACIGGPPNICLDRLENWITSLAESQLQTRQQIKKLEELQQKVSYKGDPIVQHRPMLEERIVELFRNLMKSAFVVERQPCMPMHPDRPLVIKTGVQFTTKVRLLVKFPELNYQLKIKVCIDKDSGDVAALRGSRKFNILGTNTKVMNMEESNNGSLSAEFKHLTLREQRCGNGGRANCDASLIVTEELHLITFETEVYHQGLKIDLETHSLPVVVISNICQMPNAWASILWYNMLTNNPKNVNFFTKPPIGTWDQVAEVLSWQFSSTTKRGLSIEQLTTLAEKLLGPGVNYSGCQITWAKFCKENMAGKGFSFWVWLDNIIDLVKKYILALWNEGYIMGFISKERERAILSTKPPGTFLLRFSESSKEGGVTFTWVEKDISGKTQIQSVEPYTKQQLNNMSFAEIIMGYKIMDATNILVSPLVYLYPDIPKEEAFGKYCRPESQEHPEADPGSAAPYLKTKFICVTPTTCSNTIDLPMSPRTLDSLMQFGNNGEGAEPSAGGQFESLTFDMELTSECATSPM
Chain of Heat shock factor protein 1 (Homo sapiens) (Q00613 whole entry, looked up): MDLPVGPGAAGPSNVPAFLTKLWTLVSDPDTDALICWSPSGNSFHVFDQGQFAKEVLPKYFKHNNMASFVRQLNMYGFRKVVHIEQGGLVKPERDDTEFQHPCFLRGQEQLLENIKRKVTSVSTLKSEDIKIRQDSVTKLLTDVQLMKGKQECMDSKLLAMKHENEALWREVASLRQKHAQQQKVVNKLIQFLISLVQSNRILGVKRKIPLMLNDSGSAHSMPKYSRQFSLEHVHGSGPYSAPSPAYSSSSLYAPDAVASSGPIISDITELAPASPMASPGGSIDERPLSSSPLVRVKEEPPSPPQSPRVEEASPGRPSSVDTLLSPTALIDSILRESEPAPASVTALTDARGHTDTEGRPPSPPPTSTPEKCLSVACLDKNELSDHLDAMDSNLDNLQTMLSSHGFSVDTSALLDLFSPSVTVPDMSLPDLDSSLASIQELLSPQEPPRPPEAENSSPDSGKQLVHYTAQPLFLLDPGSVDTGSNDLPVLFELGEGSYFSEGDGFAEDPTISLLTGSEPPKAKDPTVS

As for `Cn1cccc1`, the outcome in experiment [1], in [2], in experiment [3], in experiment [4], in [5] and in [6] was inactive. Besides, the result in [7], in [8], in [9], in experiment [10], in [11] and in experiment [12] was inactive. The compound was called inactive in [13], in [14], in [16] and in experiment [17]. In addition, the AC50 in experiment [15] is 25.7 µM (active).

With `Clc1cccnc1`, the result in [1], in [2], in experiment [3], in experiment [4], in experiment [5] and in [6] was inactive. Moreover, the result in [7], in experiment [8], in [9], in [10], in experiment [12] and in experiment [13] was inactive. In addition, the call in [14], in [15], in experiment [17] and in experiment [18] was inactive. Besides, in experiment [11], the AC50 is 27 µM (active).

Consider `CC1OC(=O)C(C)OC1=O` (stereo not drawn), for which the call in experiment [1], in experiment [2], in experiment [3], in experiment [4], in [5] and in experiment [6] was inactive. The outcome in [8], in experiment [19], in experiment [9], in experiment [20], in experiment [11] and in experiment [12] was inactive. The call in experiment [14], in [15], in [16], in experiment [17] and in [18] was inactive.

As to `CC(C)=CCCC(C)=CC#N`, the result in experiment [1], in experiment [2], in [3], in experiment [4], in experiment [5] and in [6] was inactive. The compound was classed as inactive in experiment [7], in [8], in experiment [19], in experiment [9], in [20] and in [14]. The result in experiment [15], in experiment [16], in experiment [17] and in experiment [18] was inactive. Also, in [11], the AC50 is 25.5 µM (active).
